This note sets out measurements from ChEMBL document CHEMBL3988442, “University of Dundee, Small-Polar-MMV Screening Library” (2021).

Potency and affinity values are given separately.

Protein translocase subunit SecA (Escherichia coli (strain K12)), sequence (P10408 whole entry): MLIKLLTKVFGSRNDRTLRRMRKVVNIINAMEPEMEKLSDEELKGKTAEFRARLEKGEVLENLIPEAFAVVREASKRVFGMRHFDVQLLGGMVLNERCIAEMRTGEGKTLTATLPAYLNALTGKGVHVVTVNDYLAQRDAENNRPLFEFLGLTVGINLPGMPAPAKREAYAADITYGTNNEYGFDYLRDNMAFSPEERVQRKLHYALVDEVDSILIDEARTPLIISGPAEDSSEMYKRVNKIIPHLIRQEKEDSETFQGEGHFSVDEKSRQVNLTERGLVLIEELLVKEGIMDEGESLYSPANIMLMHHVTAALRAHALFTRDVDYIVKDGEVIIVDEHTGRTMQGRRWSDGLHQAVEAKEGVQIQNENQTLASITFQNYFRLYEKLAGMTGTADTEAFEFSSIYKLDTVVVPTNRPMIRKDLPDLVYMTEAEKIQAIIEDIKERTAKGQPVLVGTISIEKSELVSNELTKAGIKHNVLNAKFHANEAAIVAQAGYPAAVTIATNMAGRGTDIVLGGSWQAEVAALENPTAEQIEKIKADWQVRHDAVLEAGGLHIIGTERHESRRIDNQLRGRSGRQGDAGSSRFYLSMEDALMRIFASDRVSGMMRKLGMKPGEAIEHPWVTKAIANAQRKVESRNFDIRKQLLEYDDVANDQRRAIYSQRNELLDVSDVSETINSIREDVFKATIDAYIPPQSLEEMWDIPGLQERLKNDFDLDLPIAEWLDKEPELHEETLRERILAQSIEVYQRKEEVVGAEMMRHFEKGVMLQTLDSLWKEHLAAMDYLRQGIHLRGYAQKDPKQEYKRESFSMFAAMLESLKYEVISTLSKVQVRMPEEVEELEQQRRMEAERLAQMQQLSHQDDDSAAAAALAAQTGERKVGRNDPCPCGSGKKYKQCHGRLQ

The experiment addresses Protein translocase subunit SecA (Escherichia coli (strain K12)) (UniProt P10408). The experiment in a line: Assay to Identify E. coli SecA ATPase Inhibitors. The format is functional. On the set-up: scale not given: direction of the effect not stated beside the values. The following applies: 30 µM.
Take `CCn1nc(C)c(CNC(=O)c2cn(CC3CCCO3)nn2)c1C` (stereo not given): the Percent Effect is -6.8%.
To `CN1CCCc2cc(CNC(=O)c3ccc(NC4CC4)nc3)ccc21` belongs -1.41%; to `Cc1ccc(CNC2CCCc3c2cnn3C)s1` (stereo not given), -5.39%; to `Cc1nc(CN2CCN(CC(=O)Nc3c(C)cccc3C)CC2)no1`, -3.96%.
To `CC(=O)N1CCC(C(=O)c2cc(C)cnc2N)CC1` belongs -3.36%.
To `CC(=O)N1C[C@H](NC(=O)c2cscn2)[C@@H]2OCCC[C@@H]21` belongs -1.76%; to `NC(=O)COc1ccc(CNCc2ccc(F)cc2F)cc1`, -2.69%; to `CCCNC(=O)CN1CCN(Cc2csc(C(C)(C)C)n2)CC1`, -7.74%.
Consider `CCN1CC2(CCNCC2)COc2ccccc2S1(=O)=O`, for which the Percent Effect is -1.39%.
To `Cc1ccccc1CSc1nc(N)cc(N2CC[C@@H](O)C2)n1` belongs -5.3%; to `O=C1CC2(CCN(CCO)CC2)CN1Cc1cc(F)cc(F)c1`, -3.75%; to `O=C(c1csc(-c2cccs2)n1)N1CCCC1Cn1cccn1` (stereo not given), -3.61%.
Under `CS(=O)(=O)N1CCC(Oc2ccc(C(=O)N3CCSCC3)cc2Cl)CC1` stands -2.47%; under `CCc1nnc2n1CCN(Cc1csc(-c3cnn(C)c3)n1)C2`, -3.51%.
To `CN(C)C(=O)CNC(=O)c1ccc(Cl)cc1F` belongs -6.12%; to `Fc1ccc(-c2cnc(CN3CCCC3Cn3cccn3)o2)cc1` (stereo not given), -4.06%.
Regarding `Cc1cccnc1NCCNC(=O)[C@H]1CNC[C@@H](C(=O)N2CCCC2)C1`, the Percent Effect was -3.94%.
To `Cc1cnc(NC(=O)c2ccc(-n3ncc(C#N)c3N)cc2)s1` belongs -5.51%.
Under `NCc1cnn(-c2ccccc2C(=O)NCCCn2ccnc2)c1` stands -3.74%; under `CN(Cc1cnn(C)c1)C(=O)NC1CCN(Cc2ccccn2)CC1`, -4.71%.
